Reference: PubChem BioAssay (NCI)
The panel holds about 83,000 compounds, 20% with a hit somewhere; the sample as a whole holds those more often.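 Each cell line was grown in a 96-well plate and treated with one concentration of compound for 48 hours. Values below 10 were considered active.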 Unmarked numbers belong to inactive results. Active and inactive are the calls of the source.

Each compound was assayed on SN12C renal (assay: NCI-60 one-dose screen, 48 h (100 = growth as untreated, 0 = no growth, -100 = all killed)). Details: 10 µM.
Protocol: Growth inhibition of the SN12C human tumor cell line is measured as a screen for anti-cancer activity. Cells are grown in 96 well plates and exposed to the test compound for 48 hours. Compounds are tested at a single concentration, which is 10^-5 M for most compounds. The reported endpoint is percent growth (GI% or GIPRCNT), where numbers from 0 - 100% represent growth inhibition, and numbers from -100% - 0 represent cell death. For example, a value of 40 represents 60% growth inhibition. A value of 0 means no net growth occurred over the course of the experiment. A value of -40 indicates 40% of cells at the beginning of the experiment died by the end of the experiment. A value of -100 means all cells are dead at the end of the experiment.
NCI-60 Human Tumor Cell Lines Screen was performed using the standard one-dose NCI protocol, which is described in more detail at https://dtp.cancer.gov/discovery_development/nci-60/default.htm.
Compounds with GIPRCNT values below 10 were considered active. Activity score was based on GIPRCNT using the following formula: […]
Score is 0 for GIPRCNT values of 100 or above, 50 for GIPRCNT values of 0, and 100 for GIPRCNT values of -100.

For `CCn1c(SCc2ccc(C)cc2)nnc1-c1nn(-c2ccc(Cl)cc2Cl)c(-c2ccc(Cl)cc2)c1C`, which growth is on record?
Its growth is 1.66% (active).

`COc1cc2c(Nc3ccc(-c4ccc(N)cc4)cc3)ncnc2c(OC)c1OC` was tested. Which growth did it give?
Its growth is 62.2%.

For `O=C(Nc1cc([N+](=O)[O-])c2[nH]c(=O)c3ccccc3c2c1)C(F)(F)F`, which growth is on record?
The growth was 76.8%.

Which growth does the source give for `O=C(CC(CC(=O)c1ccccc1)c1ccccc1O)c1ccccc1` here?
The growth was 96.2%.

How did the growth turn out when `c1cncc(-c2csc(-c3c[nH]c4ccccc34)n2)c1` was run?
Its growth is 85.9%.

`CC1C(=NC(=O)c2cnccn2)C(C)C(c2ccc(Cl)cc2)NC1c1ccncc1` (stereo not given) was tested. Which growth did it give?
The growth was 93.3%.

With `COc1ccc(/C=C2\CCCC3=C2N=C2SC(C)=CN2C3c2ccc(OC)cc2)cc1` (stereo not given) as the compound, how does the growth read?
The growth was 104%.

`O=C(NCCNC(=O)c1ccc(F)cc1)Nc1ccc(-n2cc(-c3ccncc3)c(-c3ccc(Cl)c(O)c3)n2)cc1` was tested. Which growth did it give?
The growth was 31.5%.

How did the growth turn out when `CC1=CC2C(C(O)CC3(C)C2CC(C)C32OCOC23COCO3)C2(C)C/C(=C/O)C(=O)C=C12` (stereo not given) was run?
The growth was 26.2%.

`CCCCCCCCCCOC(c1ccccc1)c1ccccc1` was tested. Which growth did it give?
Its growth is 102%.

`CC(C)C1=C(O)C2=C(C(=O)C1=O)[C@@]1(C)CCCC(C)(C)[C@@H]1CC2` was tested. Which growth did it give?
Its growth is 81%.

With `CCCCC(CC)CN=C(N)NC(N)=NCCCCCCN=C(N)NC(N)=NCC(CC)CCCC` (stereo not given) as the compound, how does the growth read?
Its growth is -85.3% (active).

`COc1ccc([C@H]2[C@H](C(=O)Nc3cccnc3)c3ccccc3C(=O)N2c2ccccc2)cc1` was tested. Which growth did it give?
Its growth is 99.4%.

`COc1cccc(-c2nc3sccn3c2-c2cccc(S(C)(=O)=O)c2)c1` was tested. Which growth did it give?
Its growth is 99.1%.

`CC(C)c1ccc(C(C)C(=O)N(CC2=C(C(C)c3ccccn3)c3ccccc3C2)C(C)C)cc1` (stereo not given) was tested. Which growth did it give?
The growth was 34%.

`C[C@]12CCC3c4ccc(O)cc4C[C@@H](CCCCCCCCCS(=O)CCCC(F)(F)C(F)(F)F)C3C1CC[C@@H]2O` (stereo not given in full) was tested. Which growth did it give?
Its growth is 93.7%.

`N=C1S/C(=C/c2ccc(-c3ccc4c(c3)C(=O)NC4=O)o2)C(=O)N1c1ccc(Br)cc1` was tested. Which growth did it give?
Its growth is 56.3%.

Which growth does the source give for `Cc1ccc(C(SCC(N)C(=O)O)(c2ccc(C)cc2)c2ccc(C)cc2)cc1` (stereo not given) here?
The growth was 42.3%.

With `O=C(CCc1nnc2sc(-c3cc(O)c(O)c(O)c3)nn12)c1nc2ccccc2[nH]1` as the compound, how does the growth read?
Its growth is 107%.

How did the growth turn out when `COc1ccc(-c2cc(-c3ccc(Cl)cc3)nc(SCCCC(=O)NO)n2)cc1` was run?
The growth was 2.49% (active).

How did the growth turn out when `O=c1c(Br)ccc(Br)cc1Br` was run?
Its growth is 4.44% (active).

With `O=S(=O)(Oc1ccc(-c2ccc3sccc3c2)cc1)c1ccccc1` as the compound, how does the growth read?
The growth was 97.7%.

`CCC(C)[C@H](NC(C)=O)C(=O)N[C@@H](CCCNC(=N)N)C(=O)N[C@@H](CCCCN)C(=O)N[C@@H](CC1CCC(O)CC1)C(=O)NC(C(=O)N[C@@H](CCSC)C(=O)N[C@@H](CCCNC(=N)N)C(=O)N[C@@]1(C)CCC/C=C\CCC[C@@](C)(C(=O)NC(C(=O)N[C@@H](CCC(=O)O)C(=O)N[C@@H](CC(C)C)C(=O)N[C@H](C(=O)N[C@@H](CCC(=O)O)C(N)=O)C(C)C)[C@@H](C)O)NC(=O)[C@H](CCC(N)=O)NC(=O)[C@H](CC(C)C)NC(=O)[C@H](CC(C)C)NC1=O)[C@@H](C)O` (stereo not given in full) was tested. Which growth did it give?
Its growth is 93.2%.

Which growth does the source give for `CC(C)(C)OC(=O)N1CCc2c(sc3ncnc(N/N=C/c4cccc5ccccc45)c23)C1` here?
Its growth is 32.8%.

How did the growth turn out when `Clc1nc2ccc(Br)cc2cc1-c1nc2ccccc2[nH]1` was run?
Its growth is 15.2%.

`CC(C)(C)OC(=O)CN1CCc2c(sc3ncnc(N/N=C/c4ccccc4Br)c23)C1` was tested. Which growth did it give?
Its growth is 73.3%.

`O=C(CCCCCCC(=O)Nc1ccccc1)NO` was tested. Which growth did it give?
The growth was 11.7%.

How did the growth turn out when `CCN(CC)CCCC(C)Nc1c2ccc(Cl)cc2nc2ccc(OC)cc12` (stereo not given) was run?
Its growth is 33.2%.

With `CCN(CC)CCNc1ccc(C)c2sc3cc(Cl)ccc3c(=O)c12` as the compound, how does the growth read?
Its growth is 35.6%.

For `O=C1c2ccccc2C(=O)c2c1ccc1c(=O)n(-c3ccccc3C(F)(F)F)nnc21`, which growth is on record?
The growth was 5.97% (active).

`O=[N+]([O-])c1ccc2ncccc2c1Cl` was tested. Which growth did it give?
Its growth is 45.6%.

How did the growth turn out when `COc1ccc(-c2nn(-c3cccc(Cl)c3)cc2-c2cc(-c3cccs3)[nH]c(=S)n2)cc1` was run?
Its growth is 61.1%.

Which growth does the source give for `CCOC(=O)c1cc(C(=O)c2cc(OC)cc(OC)c2)n2nc(C)ccc12` here?
Its growth is 58.1%.

For `COc1cc2cc(Oc3ccc(NC(=O)c4ccccc4)cc3)c(C)nc2cc1OC`, which growth is on record?
The growth was 81%.

For `CN1C(=O)C2(Nc3cc(Cl)ccc3S2)c2cc(Cl)ccc21` (stereo not given), which growth is on record?
The growth was 82.2%.

How did the growth turn out when `NC(N)=N/N=C(\c1ccccc1)C(O)c1ccccc1` (stereo not given) was run?
The growth was 99.6%.

Which growth does the source give for `CN1CCN(c2cc3c(cc2F)c(=O)c(C(=O)O)cn3-c2ccc(F)cc2)CC1` here?
Its growth is 97.3%.

With `CN1CCN(C2=Nc3ccccc3Oc3ccc(Cl)cc32)CC1` as the compound, how does the growth read?
Its growth is 100%.

How did the growth turn out when `COc1ccc(C2=Cn3c(CCC(=O)c4nc5ccccc5[nH]4)nnc3SC2)cc1` was run?
Its growth is 98.9%.

`CSc1nc(S(C)(=O)=O)nc2[nH]c(=O)[nH]c12` was tested. Which growth did it give?
Its growth is 95.9%.
